Source: PubChem
A selection: hits, their analogues and other compounds. The true share with any hit is near 8%.
HT1080 IDH1KD tx: HT-1080 IDH1 knockdown cell toxicity (counter line). HT-1080 IDH1 knockdown viability, ATP luminescence, 48 h. 360,000 compounds, 2% hits. Potency, µM (titrated, usually from 46.1 µM), hits mostly cytotoxic
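CellTiter-Glo luminescence after 48 h compound exposure at 37 degrees C of IDH1-knockdown HT-1080 cells in 5% FBS RPMI. %Activity scaled between DMSO wells and cell-free media wells, with curves fitted and assigned curve classes.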
SW480 rereplic: DNA re-replication induction in SW480 cells; Potency, µM (highest dose often 46.1 µM), usual class: activators; SW480 DNA re-replication, Hoechst DNA content imaging, 48 h; 340,000 compounds, 1.8% hits; note: nearly all actives have a fitted effect of over 55% in size
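Image-based read-out: total Hoechst fluorescence of nuclei (405 nm excitation, 500-530 nm emission), with hits raising the fraction of high-intensity nuclei. SW480 colon cells incubated 48 hr with compounds at 37 C.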
KB-3-1 tox: kills parental KB-3-1 adenocarcinoma cells; KB-3-1 viability, CellTiter-Glo ATP luminescence, 72 h; Potency, µM (series often up to 46.1 µM), most hits filed as cytotoxic; 400,000 compounds, 1.4% hits; note: nearly all actives have a fitted effect of over 60% in size
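Multi-concentration cytotoxicity screen in KB-3-1 cells grown in DMEM lacking phenol red with 10% FBS. After 72 h at 37 °C with compound, ATP-dependent luminescence was recorded.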
KB-V1 cytotox: kills drug-selected multidrug resistant KB-V1 cells; KB-V1 MDR cells viability, CellTiter-Glo, 72 h; Potency, µM (highest dose often 46.1 µM), most hits filed as cytotoxic; 400,000 compounds, 3.4% hits; AID 1347076; note: nearly all actives have a fitted effect of over 60% in size
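Readout: CellTiter-Glo luminescence, 10 min after addition. Cells: KB-V1 MDR subline, 72 h at 37 degrees C with compound. Analysis: corrected, normalized data fitted to concentration-effect curves.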
MCF10A rereplic: inducers of DNA re-replication in MCF 10A breast cells. MCF 10A DNA re-replication, Hoechst nuclear intensity, 48 h. Potency, µM (series often up to 46.1 µM), actives largely listed as activators. 350,000 compounds, 2.9% hits; note: nearly all actives have a fitted effect of over 50% in size
HT1080-NT tox: kills 2HG-producing HT-1080-NT fibrosarcoma cells. HT-1080-NT fibrosarcoma viability, CellTiter-Glo ATP luminescence, 48 h. 360,000 compounds, 1.6% hits. Potency, µM (doses to about 46.1 µM), usual class: cytotoxic. AID 686970;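 note: NT is the 2HG producing partner of a matched IDH1 knockdown line; nearly all actives have a fitted effect of over 55% in size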
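HT-1080-NT fibrosarcoma cells (2HG-overproducing), 750 cells/well in RPMI with 5% FBS, dosed after 2 h and incubated 48 h at 37C. CellTiter-Glo luminescence normalized to DMSO and no-cell wells; concentration-response curves fitted and classed.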
Hits are given with their value; . = inactive; ? = inconclusive; / = not tested or not shown; [ ] = another dose, or the depositor's remark. Calls come from the whole dose curve; as a rule, active = well fitted curve in the direction sought with a large enough effect; inconclusive = small, poorly fitted or top-dose-only effect, or another doubt; inactive = no such curve, though single readings can be large; an effect the other way counts as inactive or inconclusive.

SMILES	HT1080 IDH1KD tx	SW480 rereplic	KB-3-1 tox	KB-V1 cytotox	MCF10A rereplic	HT1080-NT tox
Cc1cccc(NC(=O)c2cccc(S(=O)(=O)N(C)c3ccccc3)c2)n1	.	.	.	7.31µM	.	.
CC(=O)NC[C@H]1O[C@@H](n2ccc(N)nc2=O)[C@H](O)[C@@H]1O	.	/	.	.	/	.
Cc1cnc(N2C(=O)c3ccc([N+](=O)[O-])cc3C2=O)s1	.	.	.	.	.	.
COc1cc(-n2nc(C)c3c2OC(N)=C(C#N)C3c2ccccc2)c(Cl)c(Br)c1O (stereo unspecified)	?	.	.	.	?	?
COc1ccc(N2CC3=C(C2=O)C(c2ccc(Br)cc2)NC(=O)N3C)cc1 (stereo unspecified)	/	/	.	26µM	/	/
COCCn1nnnc1C(c1cccc(C(F)(F)F)c1)N1CCN(Cc2ccccc2)CC1 (stereo unspecified)	.	.[9.22 µM]	.	.	.	.
Cc1ccc(-c2ccc(S(=O)(=O)N3CCN(C)CC3)cc2)cc1	.	.	.	13µM	.	.
COc1ccc(NC(=O)CS(=O)CC(=O)Nc2cc(Cl)ccc2OC)cc1 (stereo unspecified)	.	.	.	21µM	.	.
Cc1c(CCCl)c(Cl)n2c(nc3ccccc32)c1C#N	2.3µM	?	2.1µM	1.6µM	2.9µM	2.6µM
Cn1c(NN)nc2sc3c(c2c1=O)CC(C)(C)OC3	13µM	.	.	.	.	?
N#Cc1nc(-c2ccco2)oc1N1CCN(c2ccccc2)CC1	.	.	.	.	.	.
CSCCC(NC(=O)c1ccc(Cl)cc1Cl)C(=O)N1CCCCCCC1 (stereo unspecified)	.	.	.	?	.	.
COc1cc2nc(N3CCN(c4cc(C)ccc4C)CC3)nc(N)c2cc1OC	2.6µM	?	?	?	6.5µM	2.6µM
COc1ccc(CN2CCC3CC2c2cc(-c4cccc(C)c4)ccc23)cc1 (stereo unspecified)	.	?	.	.	9.2µM	.
COc1ccc(-c2c3c(nc4sc5c(=O)[nH]c(C)nc5c24)CCC3)cc1	.	.	.	.	?	.
COc1ccc(Br)cc1C(=O)Nc1cccc(C)c1	.	.	.	.	.	.
Clc1cccc(Cl)c1Cn1cnc2c(N3CCCCCC3)ncnc21	.	?	.	8.2µM	.	.
O=C(CSc1ccc(-c2cccnc2)nn1)Nc1ccccc1	.	.	.	?	.	.
COc1ccc2[nH]cc(CCN=C(NC(=O)c3ccccc3OC)Nc3nc(C)cc(C)n3)c2c1	/	/	.	?	/	/
Cc1ccc(-n2ncc(C(=O)NCc3ccco3)c2C2CCN(C(=O)OC(C)(C)C)CC2)cc1C	/	/	.	.	/	/
COc1ccccc1NC(=O)CN(C)S(=O)(=O)c1cccc2cccnc12	.	.	.	.	.	.
Fc1ccc(CN2CCN(C(c3ccccc3)c3ccccc3)CC2)cc1	.	.	.	.	.	.
COc1ccccc1-c1sc2ccccc2c1-c1ccccc1OC	.	.[9.22 µM]	.	.	.	.
FC(F)Oc1ccc(-c2c[n+]3c(n2-c2ccccc2)CCCCC3)cc1	?	.	?	.	.	?
O=CN(Cc1ccccc1)c1cc([N+](=O)[O-])ccc1OCc1ccccc1	.	.	.	5.8µM	.	.
CC(=O)OC1CC2(C)C(=O)CCC2C2CCc3cc(O)ccc3C12 (stereo unspecified)	.	.	.	.	?	.
